Each structure is given as a SMILES string. Values without a mark were called inactive. No rule for the calls is given here.

The nature of one experiment: inhibitors of hydroxyurea-induced Chk1 phosphorylation, primary screen, imaging, HeLa, phospho-Chk1 antibody, percent positive cells (AID 1186). The conditions noted are these: hydroxyurea-induced phospho-Chk1 immunofluorescence imaging, higher = more signal.
Regarding `C=CCC(OC(C)=O)[C@@H]1[C@@H](N(Cc2ccc(-c3cccc(C(F)(F)F)c3)o2)C(=O)c2cccc3ccccc23)c2cc(OCCCO)ccc2N1C(=O)c1ccc(-c2ccccc2)cc1` (stereo not given in full), the z-score is -0.403. `COc1cc(NN2C(C(O)c3ccc(I)cc3)C=CC3C(=O)N(C)C(=O)C32)cc(OC)c1OC` (stereo not given): the z-score was -0.297. `C=CCC(OC(C)=O)[C@@H]1[C@@H](N(Cc2cccc3ccccc23)C(=O)Cc2ccc(F)cc2)c2cc(OCCCO)ccc2N1C(=O)Cc1ccc(OC)cc1` (stereo not given in full): the z-score was -0.0456. As to `C=CCOC(=O)[C@@H]1[C@H]2C(=O)O[C@H](c3ccccc3)[C@H](c3ccccc3)N2[C@H](c2ccc(OCCOC(=O)[C@H]3C[C@H]4C(=O)N[C@@H](Cc5ccccc5)C(=O)N4[C@H]3c3cccc(OCCO)c3)cc2)[C@@]12C(=O)Nc1ccc(I)cc12`, the z-score was -0.173. In the case of `CC(C)c1ccc(NN2C(C(O)c3cccs3)C=CC3C(=O)N(c4ccccc4)C(=O)C32)cc1` (stereo not given), the z-score was 0.847.

Take `CC1CC/C=C\[C@H]2OC34C=CCN(Cc5ccccc5)C(=O)[C@H]3N(CCO)C(=O)[C@@H]4C2C(=O)O1` (stereo not given in full): the z-score is -0.455.

For the molecule `COCCOC(=O)N1C(=O)[C@@]2(c3cc(C#CC4(O)CCCCCC4)ccc31)[C@H](C(=O)N1CCc3cc(OC)c(OC)cc3C1)[C@H]1C(=O)O[C@H](c3ccccc3)[C@H](c3ccccc3)N1[C@@H]2c1ccccc1OCCO`, the z-score is 0.286. With `COc1ccc([Si](C)(C)[C@H]2[C@H](CC(=O)N3CCC[C@H]3CO)O[C@@]3(C(=O)N(Cc4ccc(N5C(=O)c6cccc7cccc5c67)cc4)c4ccccc43)[C@@H]2C)cc1`, the z-score was 0.171. As to `C=C(C(=O)CC[C@H](OC(=O)c1cccnc1)c1ccc(OCCO)cc1)C(C)C`, the z-score is 0.387. Regarding `COC(=O)[C@@]1(Cc2ccccc2)[C@H]2c3cc(C(=O)N4CCCC4)n(CCO)c3C[C@H]2CN1C(=O)c1ccccc1`, the z-score was -0.536.

In the case of `C=CCNC(=O)[C@H]1[C@@H]2C(=O)O[C@@H](c3ccccc3)[C@@H](c3ccccc3)N2[C@@H](c2ccc(OCCO)cc2)[C@]12C(=O)N(C(=O)OCCOC)c1ccc(C#CC3=CCCCC3)cc12`, the z-score is -0.142.

In the case of `O=C1C2C=CC(C(O)c3cccc4ccccc34)N(Nc3ccccc3)C2C(=O)N1c1ccccc1` (stereo not given), the z-score is 0.107. For the molecule `Cc1ccc(S[C@]2(C(=O)O)CC(=O)N(C3CCCCC3)[C@@H]2c2ccc(CO)cc2)cc1`, the z-score was -0.643. Regarding `CC(=O)NCCCC[C@@H]1NC(=O)[C@H]2C[C@@H](C(=O)NCCCCCN)[C@@H](c3cccc(OCCO)c3)N2C1=O`, the z-score was -1.11. As for `C=C(CCCC)/C(=C/C[C@@H](OC(=O)c1ccncc1)c1ccccc1OCCO)c1cc(C(=O)OC)ccc1OC`, the z-score was -0.585.

Consider `C=CC[C@]1(C(=O)N2CCOCC2)N=C(c2ccc(OCCCO)cc2)O[C@H]1c1ccccc1CN=[N+]=[N-]`, for which the z-score was -0.552. For `C=C(C)[C@@H]1CC=C(C(O)C2C=CC3C(=O)N(C4CCCCC4)C(=O)C3N2Nc2ccc(OC)cc2)CC1` (stereo not given in full), the z-score is -0.385. Turning to `CC1(C)[C@@H]2CC(C(O)C3C=CC4C(=O)N(c5ccccc5)C(=O)C4N3Nc3ccccc3F)=C[C@@H]1C2` (stereo not given in full), the z-score was 0.498. Turning to `[N-]=[N+]=NCc1ccccc1[C@H]1OC(c2ccc(OCCCO)cc2)=N[C@@]1(Cc1ccccc1N=[N+]=[N-])C(=O)N1CCCCC1`, the z-score is -0.335. For `CC(C)N1CC=CC23O[C@@H]4C=CCOC(=O)[C@@H]4[C@H]2C(=O)N(CCCCCCO)[C@@H]3C1=O` (stereo not given in full), the z-score was 0.477.

On to `CN1C(=O)C2C=CC(C(O)C3CCCCC3)N(N(c3ccccc3)c3ccccc3)C2C1=O` (stereo not given), for which the z-score was 0.74. As for `CC(C)(C)OC(=O)CC[C@]1(C(=O)O)COC(c2ccc(OCCCO)cc2)=N1`, the z-score was -0.325. The same measure, in the same setting: under `O=C1O[C@H](c2ccccc2)[C@H](c2ccccc2)N2[C@H]1[C@@H](C(=O)N1CCN(c3ncccn3)CC1)[C@]1(C(=O)Nc3ccc(C#CCCO)cc31)[C@H]2c1ccc(OCCO)cc1` stands 0.177; under `CN1C(=O)C2C=CC(C(O)c3cccc4ccccc34)N(NC(=O)OC(C)(C)C)C2C1=O` (stereo not given), 0.326.

The nature of the next experiment: inhibitors of hydroxyurea-induced Chk1 phosphorylation, primary screen, imaging, HeLa, phospho-Chk1 nuclear intensity (AID 1187). Also: test concentration not given here. The conditions noted are these: hydroxyurea-induced phospho-Chk1 immunofluorescence imaging, higher = more signal.
With `C=CCN1C(=O)[C@@]2(O[C@@H](CCO)[C@H]([Si](C)(C)c3ccc(OC)cc3)[C@H]2C)c2cc(NC(=O)[C@H](C)O)ccc21`, the z-score was 0.18. On to `COC(=O)[C@@]1(Cc2ccc(OC)cc2)[C@H]2c3cc(C(=O)N4CCCC4)n(CCF)c3C[C@H]2CN1C(=O)c1ccccc1`, for which the z-score was -0.0625. Consider `O=C1N(Cc2ccccc2)c2ccccc2[C@H]2OC(c3ccc(OCCCO)cc3)=N[C@@]12CCS(=O)(=O)c1ccccc1`, for which the z-score is -0.0726. Turning to `CC(=O)NCCCC[C@@H]1NC(=O)[C@@H]2C[C@H](C(=O)NCCCC[N+](C)(C)C)[C@H](c3cccc(OCCO)c3)N2C1=O`, the z-score is -0.317. With `COCCCNC(=O)[C@@]1(Cc2ccccc2I)c2ccccc2C(=O)N(Cc2ccccc2Cl)[C@H]1c1ccc(CO)cc1`, the z-score was 0.187. `COCCCNC(=O)[C@@]1(Cc2ccccc2CN=[N+]=[N-])N=C(c2ccc(OCCCO)cc2)O[C@H]1c1ccccc1N=[N+]=[N-]`: the z-score was -0.475. Regarding `NCCCCCCNC(=O)[C@H]1C[C@H]2C(=O)N3CCC[C@H]3C(=O)N2[C@H]1c1ccc(O)cc1`, the z-score is 0.0369. With `C=C(/C(=C/C[C@@H](OC(=O)c1ccncc1)c1cccc(OCCO)c1)c1cc(C(=O)OC)ccc1OC)C(C)C`, the z-score is -0.235. For `CN1C(=O)C2C=CC(C(O)COCc3ccccc3)N(Nc3ccccc3)C2C1=O` (stereo not given), the z-score was 0.764.

In the case of `C=C[C@@H](O)[C@H]1CC(c2ccccc2)=NO1`, the z-score was -0.573. As to `COC(=O)[C@@]1(Cc2ccc(OC)cc2)[C@H]2c3cc(C(=O)N(C)C)n(CCF)c3C[C@H]2CN1C(=O)c1ccccc1`, the z-score was -0.241.

Turning to `C=CCC(OC(C)=O)[C@@H]1[C@@H](N(Cc2ccc(-c3cccc(C(F)(F)F)c3)o2)C(=O)c2cccc3ccccc23)c2cc(OCCCO)ccc2N1C(=O)c1ccc(-c2ccccc2)cc1` (stereo not given in full), the z-score was -0.16.

On to `COc1cc(NN2C(C(O)c3ccc(I)cc3)C=CC3C(=O)N(C)C(=O)C32)cc(OC)c1OC` (stereo not given), for which the z-score is -0.449.

Turning to `C=CCC(OC(C)=O)[C@@H]1[C@@H](N(Cc2cccc3ccccc23)C(=O)Cc2ccc(F)cc2)c2cc(OCCCO)ccc2N1C(=O)Cc1ccc(OC)cc1` (stereo not given in full), the z-score is -0.301.

Turning to `C=CCOC(=O)[C@@H]1[C@H]2C(=O)O[C@H](c3ccccc3)[C@H](c3ccccc3)N2[C@H](c2ccc(OCCOC(=O)[C@H]3C[C@H]4C(=O)N[C@@H](Cc5ccccc5)C(=O)N4[C@H]3c3cccc(OCCO)c3)cc2)[C@@]12C(=O)Nc1ccc(I)cc12`, the z-score was 0.0575.

On to `CC(C)c1ccc(NN2C(C(O)c3cccs3)C=CC3C(=O)N(c4ccccc4)C(=O)C32)cc1` (stereo not given), for which the z-score was 0.219. As to `CC1CC/C=C\[C@H]2OC34C=CCN(Cc5ccccc5)C(=O)[C@H]3N(CCO)C(=O)[C@@H]4C2C(=O)O1` (stereo not given in full), the z-score was -0.466. Take `COCCOC(=O)N1C(=O)[C@@]2(c3cc(C#CC4(O)CCCCCC4)ccc31)[C@H](C(=O)N1CCc3cc(OC)c(OC)cc3C1)[C@H]1C(=O)O[C@H](c3ccccc3)[C@H](c3ccccc3)N1[C@@H]2c1ccccc1OCCO`: the z-score is 1.13.

Consider `COc1ccc([Si](C)(C)[C@H]2[C@H](CC(=O)N3CCC[C@H]3CO)O[C@@]3(C(=O)N(Cc4ccc(N5C(=O)c6cccc7cccc5c67)cc4)c4ccccc43)[C@@H]2C)cc1`, for which the z-score is -0.4. Consider `C=C(C(=O)CC[C@H](OC(=O)c1cccnc1)c1ccc(OCCO)cc1)C(C)C`, for which the z-score is 0.05. On to `COC(=O)[C@@]1(Cc2ccccc2)[C@H]2c3cc(C(=O)N4CCCC4)n(CCO)c3C[C@H]2CN1C(=O)c1ccccc1`, for which the z-score is -0.0989.

In the case of `C=CCNC(=O)[C@H]1[C@@H]2C(=O)O[C@@H](c3ccccc3)[C@@H](c3ccccc3)N2[C@@H](c2ccc(OCCO)cc2)[C@]12C(=O)N(C(=O)OCCOC)c1ccc(C#CC3=CCCCC3)cc12`, the z-score was -0.108. Still for that read-out and setting: under `O=C1C2C=CC(C(O)c3cccc4ccccc34)N(Nc3ccccc3)C2C(=O)N1c1ccccc1` (stereo not given) stands -0.294; under `Cc1ccc(S[C@]2(C(=O)O)CC(=O)N(C3CCCCC3)[C@@H]2c2ccc(CO)cc2)cc1`, -0.583. As to `CC(=O)NCCCC[C@@H]1NC(=O)[C@H]2C[C@@H](C(=O)NCCCCCN)[C@@H](c3cccc(OCCO)c3)N2C1=O`, the z-score was -0.661. Turning to `C=C(CCCC)/C(=C/C[C@@H](OC(=O)c1ccncc1)c1ccccc1OCCO)c1cc(C(=O)OC)ccc1OC`, the z-score is 0.185. Consider `C=CC[C@]1(C(=O)N2CCOCC2)N=C(c2ccc(OCCCO)cc2)O[C@H]1c1ccccc1CN=[N+]=[N-]`, for which the z-score is -0.429.

Regarding `C=C(C)[C@@H]1CC=C(C(O)C2C=CC3C(=O)N(C4CCCCC4)C(=O)C3N2Nc2ccc(OC)cc2)CC1` (stereo not given in full), the z-score was -0.393. The same measure, in the same setting: under `CC1(C)[C@@H]2CC(C(O)C3C=CC4C(=O)N(c5ccccc5)C(=O)C4N3Nc3ccccc3F)=C[C@@H]1C2` (stereo not given in full) stands 0.749; under `[N-]=[N+]=NCc1ccccc1[C@H]1OC(c2ccc(OCCCO)cc2)=N[C@@]1(Cc1ccccc1N=[N+]=[N-])C(=O)N1CCCCC1`, -0.35. Regarding `CC(C)N1CC=CC23O[C@@H]4C=CCOC(=O)[C@@H]4[C@H]2C(=O)N(CCCCCCO)[C@@H]3C1=O` (stereo not given in full), the z-score is 0.454.

For the origin of these results see PubChem BioAssay.
